HepG2 tox: counter-screen for TGF-b inhibitors: cytotoxicity in HepG2 cells; HepG2 CAGA-GFP viability, ATP luminescence, 18 h; Potency, µM (series often up to 46.1 µM), usual class: cytotoxic; 410,000 compounds, 0.76% hits
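CellTiter-Glo luminescence gave cytotoxicity after 18 hours at 37 degrees C. The cells were HepG2 CAGA-GFP in 1% FBS DMEM, stimulated with 500 pg/mL TGF-beta after compound addition. %Activity was normalised to no-cell wells (complete cell-killing) and DMSO (no toxicity), and curves were fitted and classified.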
DT40 TDP1 CPT: DT40-hTDP1 cell growth loss with CPT | chicken DT40 Tdp1-/-;hTDP1 cells + 20 nM CPT, ATP luminescence, 48 h | 420,000 compounds, 12% hits | AID 686979 | Potency, µM (titrated, usually from 46.2 µM), actives largely listed as inhibitors; note: nearly all actives have a fitted effect of over 55% in size
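Chicken DT40 Tdp1-/- cells stably complemented with human TDP1 were seeded at 400 cells/well in medium containing 20 nM camptothecin, exposed to pin-transferred compounds, and grown at 37 °C for at least 48 hr. Viability was read as ATP luminescence.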
HT1080 IDH1KD tx: HT-1080 IDH1 knockdown cell toxicity (counter line) | Potency, µM (doses to about 46.1 µM), usual class: cytotoxic | AID 686971 | HT-1080 IDH1 knockdown viability, ATP luminescence, 48 h | 360,000 compounds, 2% hits
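Viability of IDH1-knockdown HT-1080 fibrosarcoma cells was assessed by CellTiter-Glo after 48 h at 37 °C with titrated compound; concentration-effect curves were classified by fit quality and response size.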
HT1080NT lethal: kills 2HG-producing HT-1080-NT fibrosarcoma cells; HT-1080-NT fibrosarcoma viability, CellTiter-Glo ATP luminescence, 48 h; AID 686970; 360,000 compounds, 1.6% hits; Potency, µM (doses to about 46.1 µM), usual class: cytotoxic;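 note: NT is the 2HG producing partner of a matched IDH1 knockdown line; nearly all actives have a fitted effect of over 55% in size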
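750 cells/well, RPMI + 5% FBS; 2 h settle, compound pin-transfer, 48 h at 37 degrees C. CellTiter-Glo 10 min RT, luminescence. Normalized to DMSO and media-only wells.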
TDP1 cell noCPT: qHTS for Inhibitors of human tyrosyl-DNA phosphodiesterase 1 (TDP1): qHTS in cells in absence of CPT; AID 686978, 2013; Potency, µM (top dose mostly 46.2 µM), actives largely listed as inhibitors; DT40 Tdp1-/- hTDP1 cells, no CPT, ATP luminescence, 48 h; 420,000 compounds, 15% hits; note: nearly all actives have a fitted effect of over 55% in size
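Chicken DT40 Tdp1-/- cells stably complemented with human TDP1 were seeded at 400 cells/well with DMSO in place of 20 nM camptothecin. After compound pinning, cells grew at least 48 hr at 37 °C; viability read by CellTiter-Glo luminescence.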
TGFb inhibitor: inhibitors of TGF-b signaling. HepG2 CAGA-GFP TGF-b/SMAD3 reporter, GFP fluorescence, 18 h; TGF-beta stimulated, 500 pg/mL final. Potency, µM (doses to about 46.1 µM), actives largely listed as inhibitors. 410,000 compounds, 1.2% hits; note: nearly all actives have a fitted effect of over 65% in size
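Per well, imaged GFP fluorescence of HEPG2 CAGA-GFP cells gives the signal; cells get compound, then TGF-beta (500 pg/mL final), 18 h at 37 degrees C; %Activity versus -TGF-beta and +DMSO controls.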
Hits are given with their value; - = inactive; ? = inconclusive; . = not tested or not shown; [ ] = another dose, or the depositor's remark. Shown are actives, neighbours in structure and some others; about 17% of the full set was active somewhere. Calls come from the whole dose curve; as a rule, active = well fitted curve in the direction sought with a large enough effect; inconclusive = small, poorly fitted or top-dose-only effect, or another doubt; inactive = no such curve, though single readings can be large; an effect the other way counts as inactive or inconclusive.

SMILES | HepG2 tox | DT40 TDP1 CPT | HT1080 IDH1KD tx | HT1080NT lethal | TDP1 cell noCPT | TGFb inhibitor
CCOC(=O)c1[nH]c(C)c(C(=O)C(C)C)c1C | - | - | - | - | - | -
CCOc1cc(C2C(C(=O)OC)=C(C)NC3=C2C(=O)c2ccccc23)cc(Br)c1OCC (centres undefined) | - | ? | . | . | 5.2µM | -
CNC(C)C(=O)NC(C(=O)N1CCCC1C(=O)NNc1ccccc1)C(C)C (centres undefined) | - | - | 2.3µM | 1.3µM | - | -
COc1ccccc1N(CC(=O)NCCSc1ccccc1)S(=O)(=O)c1ccc(C)cc1 | - | ? | . | . | 16.4µM | ?
COc1ccc(-c2nc(-c3ccncc3)no2)cc1 | - | - | - | - | - | -
COc1ccc(C2=NC(CO)(CO)CO2)cc1 | - | - | - | - | - | -
CC[N+](C)(CC)CCOC(=O)C(O)(c1ccccc1)C1CCCCC1 (centres undefined) | - | ? | - | ? | ? | -
COc1ccccc1C(CNC(=O)c1cccc(S(=O)(=O)N2CCCc3ccccc32)c1)N(C)C (centres undefined) | - | ? | - | - | ? | -
CCOC(=O)c1cnn(-c2ccccc2)c1-n1cccc1C(=O)C(=O)Nc1ccccc1C(F)(F)F | - | ? | - | - | 21µM | -
Cc1ccc(-c2nnc(SCC(=O)NCCC(C)C)nc2-c2ccc(C)cc2)cc1 | - | 5.8µM | . | . | 13µM | -
O=S1(=O)N[C@@H](CC2=CCCCC2)C2CCCCC2O1 (some centres undefined) | - | - | - | - | - | -
COc1ccc(-c2ccc(C(=O)NCc3ccco3)c3occc23)c(C)c1 | - | ? | ? | ? | ? | ?
Cc1cccc(N(Cc2cc3ccccc3[nH]c2=O)C(=O)c2cccc(Cl)c2)c1 | - | 23µM | . | . | 16µM | -
O=C(NCCc1cccnc1)C1CCC(=O)N(Cc2ccc(Cl)cc2)C1 (centres undefined) | - | - | - | - | - | -
CN(C)CCN1CCN(C2CN(Cc3cn(Cc4ccc(Cl)cc4)nn3)S(=O)(=O)C2)CC1 (centres undefined) | . | - | - | - | - | .
CC1CCN(C(=O)Nc2ccc3nc(-c4ccco4)c(-c4ccco4)nc3c2)CC1 | - | 11µM | . | . | ? | ?
CCc1nn(-c2ccccc2)c2nc(-c3cccc(OC)c3)c3cc(OC)c(OC)cc3c12 | - | - | . | . | - | -
Cc1ccc(CSc2nc3c(c(=O)[nH]2)C(c2cccc(F)c2F)CC(=O)N3)cc1 (centres undefined) | - | 15µM | . | . | ? | -
Cc1cccc(COCC(Cc2ccccc2)N2CCN(C(=O)c3ccc(Cl)c(Cl)c3)CCC2=O)c1 (centres undefined) | - | 21µM | ? | - | ? | ?
COCc1cc(C)nc(OCC(=O)N/N=C/c2ccc(C)cc2)c1C#N | - | 12µM | ? | - | 9.2µM | -
COc1cccc(NC(=O)CN(C)C(=O)c2ccc(NC(=O)CC3SC(N4CCCC4)=NC3=O)cc2)c1 (centres undefined) | - | - | - | - | - | -
CC1(C(=O)NS(=O)(=O)c2ccccc2)CCN1C(=O)Cc1cccs1 (centres undefined) | - | - | - | - | - | -
O=C(NCC(c1cccs1)N1CCOCC1)c1ccc(OCc2ccccc2)cc1 (centres undefined) | - | 15µM | - | - | 21µM | -
CC(C)[C@H](NC(=O)[C@@H]1Cc2ccccc2CN1C(=O)OC(C)(C)C)C(=O)NCC1CCC(C(=O)O)CC1 (some centres undefined) | - | - | - | - | - | -
CN(C(=O)Cn1cc(C(F)(F)F)cc(Cl)c1=O)C1CCS(=O)(=O)C1 (centres undefined) | - | - | - | - | - | -
SMILES | HepG2 tox | DT40 TDP1 CPT | HT1080 IDH1KD tx | HT1080NT lethal | TDP1 cell noCPT | TGFb inhibitor
COc1ccc(CNC(=O)Cn2nc(N3CCN(c4ccccc4)CC3)ccc2=O)c(OC)c1 | - | ? | . | . | 15µM | -
Cc1ccc(-c2nc3c(C)cc(Br)cn3c2Cc2ccsc2)cc1 | - | 18.4µM | 16.4µM | ? | ? | ?
Cc1cc(CN2CCCC(C(=O)Nc3ccc(-c4nc5ccccc5[nH]4)cc3)C2)n[nH]1 (centres undefined) | - | 18µM | ? | - | ? | -
O=C(c1ccc(Cn2c(=S)[nH]c3ccc(N4CCOCC4)cc3c2=O)cc1)N1CCC(N2CCCCC2)CC1 | - | ? | - | - | ? | -
Cn1nc(-c2ccccc2F)c2cc(C(=O)N3CCN(C(=O)c4ccco4)CC3)sc21 | - | 29.1µM | - | - | ? | ?
CN(CC(=O)Nc1cccc(S(=O)(=O)NC2=NCCC2)c1)Cc1cccc(F)c1 | - | - | - | - | - | -
O=C(CNc1cccc(S(=O)(=O)N2CCOCC2)c1)Nc1cccc(Br)c1 | - | ? | - | - | ? | -
O=C(CCC1CCCC1)NCCS(=O)(=O)N1CCN(c2ccccc2F)CC1 | - | ? | - | - | 14.6µM | -
Cc1cc2cc(C)c3nnc(SCC(=O)Nc4ccc(S(=O)(=O)N5CCCCC5)cc4)n3c2cc1C | - | ? | - | - | - | -
N#CC1=C(N)Oc2n[nH]c(-c3cccnc3)c2C1c1ccc([N+](=O)[O-])o1 (centres undefined) | - | 3.66µM | ? | ? | 2.91µM | ?
Cc1cnc(-n2ncc(C(=O)NCCc3cccnc3)c2C)nc1-c1cccs1 | . | -[9.04 µM] | . | . | 21µM | .
CC(=O)Nc1ccc(-c2csc(NNC(=O)c3ccccc3)n2)cc1 | - | 12µM | - | - | 1.3µM | -
COc1ccccc1CNc1ncnc2c1nc1n2CCCC1 | - | ? | . | . | 8.2µM | -
CCn1c(SCC(=O)NNC(=O)c2ccc(C)cc2)nnc1-c1ccncc1 | - | - | - | - | 21µM | -
CC(=O)N(C)C[C@@H]1Oc2ncc(Br)cc2C(=O)N([C@H](C)CO)C[C@@H]1C | - | - | - | - | - | -
COc1ccc(CCNC(=O)CSc2nc3cc(Cl)ccc3o2)cc1OC | - | ? | - | - | ? | -
CCOC(=O)c1ccc(N2C(=O)Cc3cc(OCC)c(OCC)cc3C2c2ccccc2)cc1 (centres undefined) | - | 15µM | . | . | 13µM | ?
O=C(CSc1ncnc2c1oc1ccccc12)Nc1nc2ccccc2s1 | 12.6µM | ? | ? | ? | ? | ?
CC1(Cc2cc(Cl)ccc2C(F)(F)F)C(=O)Nc2cc(F)ccc21 (centres undefined) | - | 26µM | ? | ? | 15µM | ?
O=C(c1cc(-c2ccc(Cl)cc2)n(-c2ccc(Cl)cc2)n1)N1CCOCC1 | - | 16.4µM | - | - | ? | -
CCn1cc(C(=S)N2CCC(C(N)=O)CC2)c2ccccc21 | - | ? | - | - | ? | -
Cn1cc(S(=O)(=O)N2CCCCC2)cc1C(=O)N1CCN(c2ccc(F)cc2)CC1 | - | ? | . | . | ? | ?

Screening results deposited in PubChem by National Center for Advancing Translational Sciences (NCATS).
